PubChem BioAssay (NCATS)
Inconclusive results are not listed. A number with no mark means an inactive call. Calls come from the whole dose curve; as a rule, active = well fitted inhibition curve with a large enough effect; inconclusive = small, poorly fitted or top-dose-only effect; inactive = no such curve, though single readings can be large or run the other way.

What follows are molecules tested against Retinaldehyde dehydrogenase 3 (Homo sapiens) (UniProt P47895) (assay: qHTS for Inhibitors of the Aldehyde Dehydrogenase Family (ALDH1A3) Primary screen (AID 2061315;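 note: plate controls were DMSO vehicle for no effect and reference inhibitor for full effect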)). Settings: ALDH inhibition qHTS; series mostly up to 56 µM; activity change, negative = inhibition: at the top concentration.

| SMILES | activity change, negative = inhibition |
| --- | --- |
| CN1CCc2cc3c(cc2[C@H]1[C@@H]1OC(=O)c2c1ccc1c2OCO1)OCO3 | 2.49% |
| CC(N[C@H]1C[C@H]1c1ccccc1)c1ccc2c(c1)OCCO2 (stereo partly specified) | -1.32% |
| Clc1ccc([C@]23CNC[C@H]2C3)cc1Cl | -20.8% |
| C[C@]12CC[C@H](O[C@@H]3O[C@H](CO)[C@@H](O)[C@H](O)[C@H]3O[C@@H]3O[C@H](CO)[C@@H](O)[C@H](O)[C@H]3O)CC1=CC[C@@H]1[C@@H]2CC[C@]2(C)[C@@H](C3=CC(=O)OC3)CC[C@]12O | 12.1% [at 16.9 µM] |
| CC(C)(O)[C@H]1O[C@H]2CC[C@@]3(C)[C@@](O)(CC[C@H]4Cc5c([nH]c6ccccc56)[C@@]43C)C2=CC1=O | -0.207% [at 28 µM] |
| CN1C(=O)N(c2ccc(C#N)c(C(F)(F)F)c2)C(=O)[C@@]1(CO)c1ccccc1 | -0.203% |
| CCOc1ccc(Oc2ccc(OCc3cc(F)ccc3F)cc2)c(N)c1 | -28.4% |
| CC[C@@H]1/C=C/C=C/C[C@H](C)C(O)[C@](C)(O)C(=O)[C@H](C)C(O)[C@H](C)C(=O)[C@H](C)[C@@H](O)[C@H](C)/C=C/C(=O)O[C@H]2[C@@H](C)[C@@H](CC1)O[C@]1(O[C@H](C[C@H](C)O)[C@H](C)CC1=O)[C@@H]2C (stereo partly specified) | 26% [at 16.9 µM] |
| N#CC(OC1OC(COC2OC(CO)C(O)C(O)C2O)C(O)C(O)C1O)c1ccccc1 (stereo unspecified) | 2.48% [at 28 µM] |
| CC(=O)OC[C@]12C[C@H](O)C(C)=C[C@H]1O[C@@H]1[C@H](O)[C@@H](OC(C)=O)[C@@]2(C)[C@]12CO2 | 6.02% |
| Cc1sc2c(c1C)C(c1ccc(Cl)cc1)=NC(CC(=O)OC(C)(C)C)c1nnc(C)n1-2 (stereo unspecified) | 6.98% |
